RGS16-Gao – modulates binding between human RGS16 and Galphao; O15492+P09471; bead-based flow cytometry RGS16-Galphao binding, fluorescence; actives lie on both sides; binding response (% of control), % at 10 µM; 0.38% of 220,000 active;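 note: Galphao activated by GDP with aluminum fluoride before binding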
Target sequence (O15492 whole entry, looked up): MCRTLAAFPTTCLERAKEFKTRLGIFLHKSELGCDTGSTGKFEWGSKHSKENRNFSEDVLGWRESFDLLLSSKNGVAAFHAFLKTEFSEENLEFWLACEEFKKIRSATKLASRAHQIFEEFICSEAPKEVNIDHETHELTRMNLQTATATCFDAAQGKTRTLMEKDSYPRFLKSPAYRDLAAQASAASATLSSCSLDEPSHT
Target sequence (P09471 whole entry, looked up): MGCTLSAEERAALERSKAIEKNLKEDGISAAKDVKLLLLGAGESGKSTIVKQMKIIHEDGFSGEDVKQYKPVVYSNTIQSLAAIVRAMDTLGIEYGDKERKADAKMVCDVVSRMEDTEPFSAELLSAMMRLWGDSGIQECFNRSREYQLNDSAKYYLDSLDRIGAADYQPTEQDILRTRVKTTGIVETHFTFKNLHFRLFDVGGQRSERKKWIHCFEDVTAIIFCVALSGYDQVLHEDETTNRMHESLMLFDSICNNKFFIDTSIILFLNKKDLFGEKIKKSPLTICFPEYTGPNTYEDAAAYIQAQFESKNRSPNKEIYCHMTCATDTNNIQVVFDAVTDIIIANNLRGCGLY
RGS8-Gao – regulators of human RGS8-Galphao interaction. multiplexed bead flow cytometry, RGS8-Galphao binding; actives lie on both sides. 0.34% of 220,000 active. P09471. response (percent of control binding), % at 10 µM; in the data active = response below about 60% or above about 140%; inactive = in between;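 note: Galphao activated as the GDP aluminium fluoride complex binding bead-coupled RGS8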
Target sequence (P09471 whole entry, looked up): as above
RGS4-Gao reg – modulates binding of RGS4 to human Galphao; P09471; Multiplexed bead flow cytometry; actives lie on both sides; binding response (% of control), % at 10 µM; 0.33% of 220,000 active; in the data active = binding response below about 49% or above about 150%; inactive = in between;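 note: fluorescent Galphao activated with aluminum fluoride binding bead-coupled RGS4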
GSH bead fluor – GSH bead compound fluorescence profile | GSH beads flow cytometry, compound fluorescence 488/530 nm; hits give high values | AID 1776 | 0.25% of 190,000 active | fluorescence (KMESF) at 10 µM; in the data active = fluorescence above about 89;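 note: glutathione beads carrying GST-tagged Bcl family fusion proteins plus one bare bead set; values are compound well signal with DMSO vehicle wells as background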
RGS7-Gao reg – regulators of human RGS7-Galphao interaction; Multiplexed bead flow cytometry, RGS7-Galphao binding; actives lie on both sides; binding response (% of control), % at 10 µM; 0.35% of 220,000 active; in the data active = binding response below about 49% or above about 150%; inconclusive = no clear call, values can overlap the other calls; inactive = in between;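 note: fluorescent Galphao held in activated GDP-AlF4 state binding bead-coupled RGS7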
Avidin fluor – avidin bead compound fluorescence profile; Avidin beads, compound fluorescence 488/530 nm, flow cytometry; hits give high values; fluorescence (KMESF) at 10 µM; 0.38% of 220,000 active; in the data active = fluorescence above about 47
RGS4-Gao HTS – modulates binding between human RGS4 and Galphao | RGS4–Galpha-o binding response, % at 10 µM | 99% of 1,600 active | AID 1504 | shares compounds with RGS16-Gao | multiplexed bead flow cytometry, RGS–Galpha-o binding;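 note: fluorescently labeled Galpha-o bound to GDP with aluminium fluoride binding biotinylated RGS beads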
Avidin counter – interferes with biotinylated probe binding to avidin beads; shares compounds with RGS16-Gao; 1,700 tested, under 10 active; inhibition, % at 10 µM; streptavidin beads, fluorescein-biotin binding, flow cytometry;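 active = inhibition above 50%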;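 note: median green fluorescence of gated singlet beads compared with DMSO control wells; 0% = DMSO wells and 100% = complete loss of bead fluorescence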
RGS8-Gao single – confirmation of regulators of human RGS8-Galphao interaction; shares compounds with RGS16-Gao; 3% of 1,700 active; binding response (% of control), % at 10 µM; bead-based flow cytometry RGS8-Galphao binding, fluorescence; actives lie on both sides; in the data active = binding response below about 72% or above about 130%; inactive = in between;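 note: Galphao activated as GDP AlF4 complex before binding bead RGS8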
RGS7-Gao confirm – RGS7-Galphao interaction regulation, single point confirmation. shares compounds with RGS16-Gao. bead-based flow cytometry RGS7-Galphao binding; actives lie on both sides. response (percent of control binding), % at 10 µM. 7.8% of 1,700 active. AID 1837; in the data active = response below about 75% or above about 130%; inactive = in between;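 note: fluorescent Galphao activated with GDP and aluminum fluoride binding bead-coupled RGS7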
RGS16-Gao single – confirmation of regulators of human RGS16-Galphao interaction. shares compounds with RGS16-Gao. bead-based flow cytometry, RGS16-Galphao binding; actives lie on both sides. response (% of control binding), % at 10 µM. 4% of 1,700 active; in the data active = response below about 74% or above about 130%; inactive = in between;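 note: Galphao activated as the GDP aluminium fluoride complex binding bead-coupled RGS16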
RGS4-Gao confirm – RGS4-Galphao interaction regulation, single point confirmation; shares compounds with RGS16-Gao; RGS4-Galphao binding, multiplexed bead flow cytometry; actives lie on both sides; binding response (% of control), % at 10 µM; 4% of 1,700 active; AID 1840; in the data active = binding response below about 74% or above about 130%; inactive = in between
RGS19-Gao single – RGS19-Galphao interaction regulation, single point confirmation. shares compounds with RGS16-Gao. bead-based flow cytometry RGS19-Galphao binding; actives lie on both sides. response (percent of control binding), % at 10 µM. 5% of 1,700 active; in the data active = response below about 50% or above about 160%; inactive = in between;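 note: 100% = no compound control and 0% = blank background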
* marks the source's active call; other numbers are inactive results; i = inactive; u = inconclusive; x = not tested or not shown; [ ] = another dose, or the depositor's remark. In the library only some 1.2% were active in any assay of this set; here they are far more common. Unless noted, the rule behind the calls is not given here.

SMILES	RGS16-Gao	RGS8-Gao	RGS4-Gao reg	GSH bead fluor	RGS7-Gao reg	Avidin fluor	Avidin counter	RGS8-Gao single	RGS7-Gao confirm	RGS16-Gao single	RGS4-Gao confirm	RGS19-Gao single	others
Oc1cc2c(cc1O)C1c3ccc(O)c(O)c3OCC1(O)C2 (configuration not stated)	3.4*	19*	67	18	32*	0	x	x	x	x	x	x	RGS4-Gao HTS=67*
Cc1sc2ncnc(NCc3ccccc3)c2c1C	94	100	94	25	100	12	x	x	x	x	x	x
Cc1cccc(C(=O)N[C@H](C(=O)Nc2cccc(S(=O)(=O)N3CCCC3)c2)C(C)C)c1	110	103	109	x	u	16	x	x	x	x	x	x
c1ccc(-c2ncc(-c3ccn[nH]3)s2)cc1	109	108	100	9	104	25	x	x	x	x	x	x
CCC(CO)NC(=O)c1ccccc1C(F)(F)F (configuration not stated)	105	104	107	x	u	7	x	x	x	x	x	x
Cc1ccc(OCC(=O)NNC(=O)C(=O)N2CCCC2)c(C)c1	244*[activator]	138	118	20	113	6	1	101	100	102	99	95	RGS4-Gao HTS=118*
CCN(CC)c1ccc(NC(=O)Cn2c(C(C)NC(=O)c3ccc(C)cc3)nc3ccccc32)cc1 (configuration not stated)	192*[activator]	114	212*[activator]	18	153*[activator]	33	-1	108	99	128*[activator]	117	259*[activator]
N#Cc1cccc(C(c2nnnn2Cc2ccccc2)N2CCCC2)c1 (configuration not stated)	107	102	102	36	107	7	x	x	x	x	x	x
CCOc1ccc(C(=O)N[C@H](C(=O)Nc2cccc(S(=O)(=O)N3CCCCC3)c2)C(C)C)cc1	4.6*	80	90	7	88	4	1	103	100	98	102	93	RGS4-Gao HTS=90*
CCCN(CC(=O)Nc1ccccc1C)C(=O)CCl	112	104	104	15	105	11	x	x	x	x	x	x
O=C(NCc1ccccc1Cl)NCc1ccccc1Cl	46	62	43*	x	u	2	-1	103	103	107	99	109
CC1S/C(=N/N=C/c2ccco2)N(Cc2ccc(F)cc2)C1=O (configuration not stated)	100	98	100	x	u	5	x	x	x	x	x	x
CNC(=O)CN(C)S(=O)(=O)c1ccc(OC)c(Cl)c1	17*	16*	25*	30	19*	0	-1	99	87	99	97	81
COc1ccccc1NC(=O)C1=C(C)NC(=O)NC1c1cc(C)cs1 (configuration not stated)	165	167*[activator]	202*[activator]	27	189*[activator]	11	2	99	95	96	99	88
Cc1cc(C)c2c(N)c(C(=O)NC3CCCC3)sc2n1	131	142*[activator]	113	21	147	3	0	97	73*	87	87	70	RGS4-Gao HTS=113*
Cc1ccc(-c2cc(C(=O)N/N=C/c3ccco3)n[nH]2)s1	99	102	101	11	98	10	x	x	x	x	x	x
Cc1c(Cl)cccc1NC(=S)NC(=O)CCN1C(=O)c2ccccc2C1=O	61	62	49*	5	47*	0	0	108	104	111	106	106
O=S(=O)(CCN1C=CC(C(F)(F)F)=NCC1)c1ccc(Cl)cc1Cl	103	101	103	x	u	6	x	x	x	x	x	x
O=C(CSc1cccc(C(F)(F)F)c1)Nc1ccc(Cl)cc1Cl	95	100	96	27	98	8	x	x	x	x	x	x
O=C(NCCCN1CCCC1)C1CCN(C(=O)c2cc3sccc3n2Cc2ccc(F)cc2)CC1	262	121	134	31	181*[activator]	193*	x	x	x	x	x	x	RGS4-Gao HTS=134*
O=C(c1ccc(=O)[nH]c1)N(Cc1cccs1)C1(C(=O)NC2CCCC2)CCCCC1	259*[activator]	141*[activator]	116	10	108	4	-1	104	105	105	103	101	RGS4-Gao HTS=116*
COc1ccc2oc3cc(C)[n+]([O-])c(-c4ccc(Cl)cc4)c3c2c1	90	78	41*	11	52	-1	i	105	114	112	111	107
COC(=O)C1=C(C)OC(N)=C(C#N)C1c1cc2cccc(C)c2nc1Cl (configuration not stated)	105	105	100	22	98	12	x	x	x	x	x	x
CC(CCc1ccccc1)NC(=O)CSc1nccc(=O)[nH]1 (configuration not stated)	7.1*	21*	12*	43	11*	-2	-1	97	79	91	91	79
O=C(CCCOc1ccc(Cl)cc1Cl)Nc1ccc(O)cc1C(=O)O	96	100	97	x	u	6	x	x	x	x	x	x
SMILES	RGS16-Gao	RGS8-Gao	RGS4-Gao reg	GSH bead fluor	RGS7-Gao reg	Avidin fluor	Avidin counter	RGS8-Gao single	RGS7-Gao confirm	RGS16-Gao single	RGS4-Gao confirm	RGS19-Gao single	others
Cc1cc(=O)[nH]c(SCn2nnc3ccccc3c2=O)n1	34	36*	36*	24	30*	12	-2	100	97	96	96	103
CC(C)c1onc(C(=O)NCCc2ccccc2)c1[N+](=O)[O-]	98	100	102	11	94	10	x	x	x	x	x	x
COc1ccc(CC(=O)Nc2ccccc2C(=O)N2CCOCC2)cc1	46	82	91	10	92	1	x	x	x	x	x	x
COC(=O)Cc1ccc(NC(=O)c2ccccc2Br)cc1	24*	28*	33*	16	u	3	0	99	98	100	98	99
C/C(=N\NS(=O)(=O)c1ccc(C)cc1)c1ccc(C)s1	87	94	90	10	90	6	x	x	x	x	x	x
CC(C)Oc1ccc(C(CC(=O)O)NC(=O)c2cccs2)cc1 (configuration not stated)	x	x	x	30	x	x	2	94	81	88	86	90
O=C(COC(=O)/C=C/c1cccs1)Nc1ccccc1Cl	101	100	98	8	100	22	x	x	x	x	x	x
